Measured values as given in the supplement of paper PMC3334620.
The full ranking holds about 33,000 sequences; the median of “E-score (-0.5 to 0.5)” is about -0.015, and the highest 2% start at about 0.3. This is one part of a sample in which the highest values are shown more often than they occur.

biological target: T1, Abf1 (UniProt P14164); assay: PBM E-score (8-mer binding enrichment) (E-score (-0.5 to 0.5)); higher = stronger / more preferred TF binding; settings: protein concentration: 200 nM; construct: GST-full length
T1 sequence: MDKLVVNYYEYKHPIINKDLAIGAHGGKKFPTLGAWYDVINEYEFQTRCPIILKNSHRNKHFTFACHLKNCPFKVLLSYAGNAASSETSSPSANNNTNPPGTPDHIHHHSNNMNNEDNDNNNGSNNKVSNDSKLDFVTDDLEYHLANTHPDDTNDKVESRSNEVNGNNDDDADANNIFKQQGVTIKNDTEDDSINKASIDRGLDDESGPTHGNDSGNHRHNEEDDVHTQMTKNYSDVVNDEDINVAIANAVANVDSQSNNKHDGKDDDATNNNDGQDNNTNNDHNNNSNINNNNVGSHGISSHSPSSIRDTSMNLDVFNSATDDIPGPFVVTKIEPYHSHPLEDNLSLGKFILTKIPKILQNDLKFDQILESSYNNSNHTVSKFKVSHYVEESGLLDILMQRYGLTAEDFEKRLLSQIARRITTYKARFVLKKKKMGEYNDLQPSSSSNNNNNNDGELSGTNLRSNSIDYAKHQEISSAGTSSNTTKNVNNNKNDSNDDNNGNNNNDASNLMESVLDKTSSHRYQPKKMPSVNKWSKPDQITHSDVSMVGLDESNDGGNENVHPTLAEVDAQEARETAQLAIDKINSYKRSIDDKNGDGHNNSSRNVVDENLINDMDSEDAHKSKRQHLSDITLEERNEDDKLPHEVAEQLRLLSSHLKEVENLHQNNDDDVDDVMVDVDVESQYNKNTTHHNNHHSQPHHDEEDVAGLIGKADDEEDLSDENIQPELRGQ
Procedure: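 Universal 'all 10-mer' protein binding microarrays (Agilent AMADID 015681) probed with GST-tagged S. cerevisiae TFs (full-length or DBD) made by in vitro transcription/translation (PURExpress), about 100-200 nM. Bound TF was detected with fluorescent anti-GST. Each ungapped 8-mer (which stands for itself and its reverse complement) is scored by the PBM enrichment score (E-score), a modified Wilcoxon-Mann-Whitney statistic from -0.5 to +0.5, computed with the Universal PBM Analysis Suite. Scale: above 0.35 generally sequence-specific binding.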

Row | Sequence | PBM E-score
1 | AGAATGAT | 0.33
2 | CAATCGTG | 0.122
3 | ATTGACGA | 0.377
4 | AATACGGC | 0.32
5 | AGTGGTGA | 0.131
6 | CACAAGAG | -0.0119
7 | AGTGATCC | 0.189
8 | AAGGACCC | -0.134
9 | CCGTAGAA | 0.298
10 | AATTTATA | 0.191
11 | GCGAAAGA | -0.024
12 | AATGTCAG | -0.169
13 | CACTCGGC | -0.0263
14 | ATGGTTTC | -0.0221
15 | ACGAAGTC | 0.152
16 | AGCGTATG | -0.154
17 | GGTCGACA | -0.106
18 | GTAGTCAA | 0.106
19 | CATCATGA | 0.298
20 | ACGGGTGG | 0.0777
21 | CCACGCGG | -0.0923
22 | CCGTATCA | 0.28
23 | TACAGGCA | 0.119
24 | CAGCAAGG | -0.192
25 | AGCGCCAG | -0.0266

Row | Sequence | PBM E-score
26 | AATGAAAT | 0.166
27 | ATACGTAC | 0.165
28 | CTGACGTC | 0.137
29 | AACAGCTG | -0.0093
30 | AATTTACG | 0.0813
31 | CCCCGGAC | -0.105
32 | ATGACTGA | -0.0877
33 | GCAAACGC | 0.00943
34 | CTAAGCGA | -0.0187
35 | CCGGGCCG | -0.129
36 | ACTGGTAC | -0.0194
37 | CAAGGAGC | -0.363
38 | GGACATAA | -0.032
39 | TCACTACA | 0.344
40 | AACGATCA | 0.24
41 | GCGATACA | 0.139
42 | ATATCGGG | 0.018
43 | ATATAATA | 0.0977
44 | AGAAGACT | -0.0993
45 | CTCGTGAC | 0.344
46 | TGTATAAA | 0.116
47 | CTCATTTA | 0.0543
48 | ATGGGGTA | -0.00916
49 | TCTCTCCA | -0.031
50 | CTGTCATC | 0.108

Row | Sequence | PBM E-score
51 | CGCCAGAA | -0.0306
52 | AGATATCT | 0.158
53 | ATTATGCG | 0.303
54 | ACATCACC | 0.353
55 | ACGGCGCG | 0.324
56 | TCGTATCA | 0.331
57 | CCGTGCGA | 0.354
58 | AACTAATA | 0.306
59 | AGATACGA | 0.223
60 | TCGAACGA | 0.236
61 | AGGGTGAG | -0.102
62 | AATCACGG | 0.213
63 | CGACATTC | 0.0424
64 | ACCGTGCT | 0.139
65 | ACGGTCGC | 0.134
66 | AGGTACGA | 0.0832
67 | CAGCGATG | -0.0769
68 | TCAGTAGA | -0.0357
69 | GTATAGGA | 0.0694
70 | ATCACTCG | 0.31
71 | ACGTACTA | 0.188
72 | CGTATGAA | 0.426
73 | AAACAACG | 0.0689
74 | CGCACGAC | 0.242
75 | AATGACTA | 0.222

Row | Sequence | PBM E-score
76 | CAACAAAC | -0.112
77 | ACGAAGAT | 0.284
78 | CCACCGTA | 0.341
79 | TTCATCAA | 0.041
80 | GTACGAAA | 0.376
81 | AGGTCAGC | -0.0373
82 | TTACATAA | 0.197
83 | CCCGTACG | 0.348
84 | CCTACGAG | 0.163
85 | AACGGCTA | 0.193
86 | CGTACGGA | 0.355
87 | ACCACACA | -0.0452
88 | GAGTGACA | 0.432
89 | GTAATCAC | 0.141
90 | GCGTCGCA | -0.0267
91 | CGGAAGTA | -0.0352
92 | GGCGTGCA | -0.0867
93 | ACCCTTCA | -0.0788
94 | CCAAACCG | -0.0285
95 | TAAAGACA | -0.183
96 | CTCATGTC | 0.0937
97 | CGGTGATC | 0.214
98 | TAAGTCTA | -0.136
99 | GAAATTCC | -0.102
100 | CTCACCGC | 0.0255

Row | Sequence | PBM E-score
101 | TCCGTGCA | 0.312
102 | CACTGAGA | -0.104
103 | ACGCGCCT | -0.0785
104 | CACGACGG | 0.356
105 | AAGTGAGA | 0.0815
106 | GGTGACCA | 0.0526
107 | CAATATTA | 0.271
108 | AGGACGAA | 0.147
109 | ACGACCGC | 0.041
110 | CTCGAGGC | -0.193
111 | GAATGAGC | 0.051
112 | CAACGACA | 0.208
113 | TCGACGAA | 0.349
114 | CGGTCAGC | -0.137
115 | TCTCTGCA | 0.0379
116 | GACACTTA | -0.0374
117 | GGGACGAA | 0.0455
118 | CCTCGAGA | -0.0603
119 | CATGATCA | 0.33
120 | GTAAACCA | -0.0676
121 | AATATATC | 0.139
122 | CGTTGATC | 0.247
123 | ATACGAAC | 0.294
124 | AGTTTATC | 0.173
125 | CTCGTCAA | 0.0916

Row | Sequence | PBM E-score
126 | TGTGTGAA | -0.234
127 | CTTCTTTA | 0.12
128 | AGTGACAA | 0.439
129 | CATGTACA | -0.0299
130 | ATATACCA | 0.173
131 | CAAGTTGA | -0.187
132 | AATAACGA | 0.325
133 | CCGATACG | 0.121
134 | CTCGTGTA | 0.157
135 | CCCACGAC | 0.0916
136 | ATATCATG | 0.297
137 | ATCGTACG | 0.394
138 | CAAGATGC | 0.148
139 | AACGGCAT | 0.226
140 | GTGGAGAA | 0.0678
141 | CGTGCACA | 0.196
142 | AACGGCGC | 0.123
143 | CCTCCCAC | -0.188
144 | AACTGCGA | -0.0488
145 | ATTCGTCG | 0.31
146 | CCCGTGCG | 0.054
147 | CCCTCGGA | 0.00175
148 | CCAGGGTC | -0.217
149 | TATACATA | 0.0494
150 | AGGTGACG | 0.0988

Row | Sequence | PBM E-score
151 | CGTGATGC | 0.0552
152 | CCTGACAG | -0.0556
153 | CAACCTAC | -0.122
154 | ATTGTGGG | -0.127
155 | CATCGTAC | 0.382
156 | CGTGATAA | 0.408
157 | TGATGTAA | 0.145
158 | CTGTGATA | 0.201
159 | GACTTCTC | 0.167
160 | CGATGAGA | 0.19
161 | CGTACAAC | 0.276
162 | TATGATAA | 0.258
163 | AATGATGG | 0.0838
164 | AGGCTCTG | -0.089
165 | GATTGAGA | 0.21
166 | GTCCTCAC | 0.0512
167 | CGATCACA | 0.161
168 | AGATTTCA | -0.0514
169 | AAATGGGT | -0.0572
170 | GCATCGCC | -0.0959
171 | GTATATAA | 0.286
172 | GCACGACC | 0.0772
173 | CAACCAGG | -0.288
174 | GGATATCA | 0.247
175 | ACAGTGTC | -0.155

Row | Sequence | PBM E-score
176 | ACTATCAT | 0.184
177 | ACCGTGCC | 0.0366
178 | CACGGACG | 0.337
179 | GTTCACGA | 0.3
180 | GCCATTAA | 0.0468
181 | GAGACGAA | 0.0822
182 | CATTCGCA | -0.1
183 | CGTGGTTC | 0.0193
184 | CCGGGTTC | -0.167
185 | GATGTCAC | 0.395
186 | GTAGTGAC | 0.35
187 | TCCACGAA | 0.352
188 | AGGTGACA | 0.362
189 | CCATCGCA | -0.0576
190 | CGTTCGTA | 0.345
191 | GTCGTGCA | 0.374
192 | TAGGCCGA | -0.106
193 | ATTTATTA | 0.309
194 | ACGCACAT | -0.00733
195 | CGAACCAA | 0.0494
196 | ACCTAACC | 0.0492
197 | CGGCCAAC | -0.133
198 | ATCAGGGC | -0.198
199 | TCATCAGA | 0.094
200 | AATTCCAC | 0.0539

Row | Sequence | PBM E-score
201 | AATTATCA | 0.34
202 | ACGACGGC | 0.164
203 | ACCACGAA | 0.0971
204 | GTGATATA | 0.395
205 | CTCGTATA | 0.241
206 | AGTTATCA | 0.302
207 | GGTCCCAA | -0.136
208 | ACGTATCG | 0.212
209 | CGTACTAA | 0.329
210 | TGTACGAA | 0.427
211 | CTAGGGCA | -0.273
212 | ATAAACGG | 0.273
213 | GCCTAGAC | -0.11
214 | GCACACAA | -0.00644
215 | AGTGACCA | 0.308
216 | ATGATTTA | 0.296
217 | TGTTCGAA | -0.0208
218 | ATATACCG | 0.268
219 | GGTACGTA | 0.0572
220 | AATGTACG | 0.192
221 | AGCACTTC | 0.0874
222 | GCACAGCC | -0.204
223 | CGCATTTC | -0.0669
224 | AAATACGT | 0.039
